Experimental data published in PubChem BioAssay AID652054 (National Center for Advancing Translational Sciences (NCATS), 2013).
The campaign covered roughly 360,000 compounds. About 9,100 (2.5%) were called active. Roughly 4% stayed inconclusive and do not appear here. What follows is part of a selection rich in actives, with near analogues and random picks from the rest. Unmarked numbers belong to inactive results. Rule as the data show it: active = max response below about -50%; inconclusive = no clear call, values can overlap the other calls; inactive = above that.

Target: D(3) dopamine receptor (Homo sapiens) (UniProt P35462)
Test: qHTS of D3 Dopamine Receptor Antagonist: qHTS
Details: D3R cells, DiscoveRx beta-arrestin luminescence, antagonist mode; stronger effect = lower value
In short: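 Cells plated overnight at 1500 cells/well, then exposed to library compounds with dopamine controls for 90 minutes at 37 degrees C. DiscoveRx reagent added for 30–60 minutes at room temperature; luminescence read, quantitative HTS format.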
% is scaled to controls: 0 for no effect and ±100 for the full control effect.

Sequence of D(3) dopamine receptor (Homo sapiens) (P35462 whole entry, looked up): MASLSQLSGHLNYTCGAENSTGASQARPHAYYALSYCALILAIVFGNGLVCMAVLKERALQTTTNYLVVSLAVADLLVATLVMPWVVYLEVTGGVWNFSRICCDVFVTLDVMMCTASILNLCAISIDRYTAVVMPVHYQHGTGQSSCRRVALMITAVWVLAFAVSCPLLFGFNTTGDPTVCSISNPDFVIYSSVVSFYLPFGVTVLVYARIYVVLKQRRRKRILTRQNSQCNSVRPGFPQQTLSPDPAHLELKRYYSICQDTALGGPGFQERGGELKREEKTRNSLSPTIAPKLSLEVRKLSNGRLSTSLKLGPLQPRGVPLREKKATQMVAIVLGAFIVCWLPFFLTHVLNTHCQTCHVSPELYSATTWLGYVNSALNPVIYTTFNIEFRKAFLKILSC

| Compound | max response, negative = inhibition |
| --- | --- |
| O=C1Nc2ccccc2-n2nnnc2C1N1CCN(c2cccc(C(F)(F)F)n2)CC1 (stereo not drawn) | 11.4% |
| COc1ccc(-n2cc(CNC3CCOCC3)c(-c3cccc(F)c3)n2)cc1 | -0.354% |
| CCOC(=O)N1CCN(CCC(=O)Nc2ccccc2)CC1 | -15.4% |
| COc1ccccc1NC(=O)C1CCN(C(=O)c2ccc(C(C)(C)C)cc2)CC1 | -52% (active) |
| CCOC(=O)C1CCN(C(=O)c2ccccc2N(C)S(=O)(=O)c2ccccc2)CC1 | -4.73% |
| CSCCC(C(=O)NC(C)(C)C)n1c(-c2ccccc2)nc2ccccc21 (stereo not drawn) | -15.5% |
| N#CC1=C(N)C(C#N)(C#N)[C@H](c2ccsc2)[C@H]2COCC=C12 | -56% (active) |
| Cc1cccc(NC(=O)CCN2CC(C)CC(C)C2)c1 (stereo not drawn) | -1.96% |
| CC(=O)Oc1ccc(Cn2c(C)c(C(=O)NCc3ccc(C#N)cc3)sc2=O)cc1 | -1.7% |
| O=C(CN1CCc2cc3c(cc2C1)OCCCO3)Nc1ccccc1 | -19.3% |
| Cn1c(NCc2cccnc2)nc2cc(-c3ccc(F)cc3)sc2c1=O | 0% |
| CCCCNC(=O)c1nc(C2CCN(S(=O)(=O)c3ccc(F)c(F)c3)CC2)oc1-c1cccc(C(F)(F)F)c1 | 7.15% |
| Cc1ccc(/C=N/NC(=O)C2=NNC(c3ccccc3)(c3ccccc3)C2)c(O)c1 | 15.1% |
| COc1cccc(CN2CCC(C(=O)NC(c3ccc4c(c3)OCO4)c3ccccn3)CC2)c1 (stereo not drawn) | -21.6% |
| C=CCC[C@H](CCCCC)OC(=O)/C=C/[C@H](O)[C@@H](O)C[C@@H](O)CC=C | -8.69% |
| N#Cc1cccc(NC(=O)COC(=O)c2ccccc2C(=O)c2ccc(Cl)c([N+](=O)[O-])c2)c1 | -50.7% (active) |
| CSCc1nnc(NC(=O)c2ccc(S(=O)(=O)N3CCCCC3C)cc2)o1 (stereo not drawn) | -20% |
| c1cc(-c2nn[nH]n2)ccc1CN1CCCCC1 | -18.9% |
| CSCCC(c1nnnn1Cc1ccccc1)N1CCN(C/C=C/c2ccccc2)CC1 (stereo not drawn) | -87.8% (active) |
| Cc1nn(CCOc2ccccc2)c(=O)n1-c1ccccc1F | -0.664% |
| CCc1nc2c(OCCOc3ccccc3)cccn2c1N(C=O)Cc1ccc(OC)cc1 | 12.7% |
| COCCCNC(=O)c1cccc2c(-c3ccc(O)c(OC)c3)coc12 | 0.229% |

| Compound | max response, negative = inhibition |
| --- | --- |
| OC[C@@H]1CN(Cc2ccc(Cl)cc2)C[C@H](n2cnc3c(NCc4ccncc4)ncnc32)O1 | 17.2% |
| CCCCC(O)C1=C[N+](=O)CC=C1 (stereo not drawn) | 7.65% |
| CCC(=O)N1CCCC1(C)C(=O)Nc1ccc2c(c1)CCN2C(C)=O (stereo not drawn) | 19.1% |
| O=C(NCCCN1CCOCC1)c1cc(-c2ccc(Cl)cc2)on1 | 4.36% |
| COc1cccc(-c2cnc(C(O)c3ccccc3OC)[nH]2)c1 (stereo not drawn) | 0% |
| Cc1cccc(CN2CCN(C3CN(Cc4cn(Cc5cc(C)cc(C)c5)nn4)S(=O)(=O)C3)CC2)c1 (stereo not drawn) | 0.506% |
| CCOC(=O)C1C(C)C(C(C)(C)C)N(S(=O)(=O)c2ccc(C)cc2)C1c1ccccc1 (stereo not drawn) | 15.8% |
| CCOC(=O)N(C)c1c(CC)nc2c(OCc3ccccc3C(=O)OC)cccn12 | -50.7% (active) |
| Cc1cc(=O)oc2c(C)c(OC(C)C(=O)NC3CCN(Cc4ccccc4)CC3)ccc12 (stereo not drawn) | 4.52% |
| COc1ccccc1N1CCN(CCCCOc2ccc(F)cc2)CC1 | -78.2% (active) |
| COC(=O)C[C@@H]1C=C[C@@H](NS(=O)(=O)c2cccc(OC)c2)[C@@H](CO)O1 | 3.79% |
| COc1ccccc1CNC(=O)CCCNS(=O)(=O)c1cccc2nsnc12 | -0.0929% |
| COc1cccc(/C=C2\SC(=S)N(CCCC(=O)N3CCOCC3)C2=O)c1 | -20.9% |
| COCCNC(=O)C1(C)CCCN(Cc2cccc(F)c2)C1 (stereo not drawn) | -6.58% |
| COc1ccc(-c2c(C#N)cnc(C)c2C)c(O)c1OC | 9.2% |
| C=CS(=O)c1sc(Cl)c(N2CCOCC2)c1[N+](=O)[O-] (stereo not drawn) | -84.2% (active) |
| CCCCCC(=O)N1C[C@H](O)[C@@H](n2cc(COC(=O)c3ccccc3)nn2)C[C@@H]1c1ccc(C)cc1 | 8.87% |
| CCNC(=O)C1CCCN(C(=O)c2cc(F)ccc2C)CC1 (stereo not drawn) | 15.3% |
| CN(c1ccc(C(=O)NCc2ccccn2)cc1)S(C)(=O)=O | -116% (active) |
| COc1ccc(C(C)(NC(C)=O)c2nc(-c3ccc(S(C)(=O)=O)cc3)cs2)cc1 (stereo not drawn) | 0.123% |
| O=C(Nc1ccc(F)cc1)Nc1nnc([C@H]2C[C@H](O)[C@@H](CO)O2)s1 | 16.1% |
